From PubChem BioAssay
CF NFkB inh = inhibitors of cystic fibrosis induced NF-kB | inhibition, % at 5 µM | KKLEB NF-kB-GFP reporter, PAF-induced, GFP fluorescence overnight | 360,000 compounds, 0.86% hits;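 active = at least 50% inhibition at 5 µM, scaled per plate between neutral and stimulator controls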;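 note: PAF is a Pseudomonas aeruginosa culture filtrate used as stimulus; plate controls were PAF-stimulated DMSO wells for no effect and unstimulated DMSO wells for full effect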
TWEAK Fn14 block = inhibitors of TWEAK-Fn14 interaction signaling | TWEAK-stimulated Fn14 reporter cells, luciferase luminescence, 8 h | inhibition, % at 10 µM | 360,000 compounds, 2% hits | AID 1159606; in the data active = inhibition above about 50%
HIF-2a block = HIF-2a inhibition. 786-0 RCC cells HIF-2a reporter, luciferase luminescence, overnight. inhibition, % at 18.8 µM. 360,000 compounds, 0.72% hits. AID 624352;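 active = inhibition of the luminescence signal of 40% or more relative to plate controls, in a single-dose primary screen at 18.75 µM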
TROY signal inh = blocks TROY-dependent signaling in reporter cells; Q293 LMP1-TROYcd NF-kB luciferase reporter, 4 h; inhibition, % at 10 µM; 360,000 compounds, 0.98% hits; AID 1347056;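 active = compounds whose plate-normalised and pattern-corrected inhibition of the luciferase reporter signal at the single screening dose is 50% or more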
KKLEB cytotox = CF airway cell cytotoxicity counter-screen; 360,000 compounds, 0.36% hits; AID 602141; activity change (cytotoxicity), % at 5 µM; KKLEB CF airway cells viability, ATPlite luminescence, overnight; hits give low values; cells stimulated with P. aeruginosa culture filtrate;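 active = corrected activity change at or below -50% at 5 µM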
Peg3 promoter = Peg3 promoter activity inhibition; 360,000 compounds, 1.7% hits; HeLa PEG-Prom luciferase reporter, luminescence, overnight; AID 588405; inhibition, % at 20 µM;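 active = inhibition of at least 50% at 20 µM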
* hit, by the source's call; / = no result shown. Most compounds without a hit are left out; they make up all but 4% or so of the library.

SMILES	CF NFkB inh	TWEAK Fn14 block	HIF-2a block	TROY signal inh	KKLEB cytotox	Peg3 promoter
Nc1cc(N)cc(-c2nc3ccccc3o2)c1	-6	82*	-58	25	-4	-124
CC1=CN2C(=N)/C(=C/c3ccc([N+](=O)[O-])o3)C(=O)N=C2S1	51*	45	67*	-19	-49	107*
COc1ccc(C)cc1NS(=O)(=O)c1ccc(NC(=O)CN(c2cc([N+](=O)[O-])ccc2C)S(C)(=O)=O)cc1	-12	23	18	17	-1	64*
CCc1ccc(-c2nc(CN3CCC(C(=O)NCCN(CC)c4ccccc4)CC3)c(C)o2)cc1	1	-44	-49	20	-9	108*
COc1ccc(/C=C/C(=O)C(C)(C)C)cc1OC	-2	1	-12	-19	3	83*
Cc1ccccc1NC(=O)c1ccc(C)c(S(=O)(=O)NCc2cccnc2)c1	16	-11	6	15	-10	4
O=C1CC(NNc2nc3ccccc3s2)C(=O)N1c1ccc(F)cc1 (configuration not stated)	7	16	12	69*	-2	4
CNC(=O)COC(=O)c1cc(F)c(F)cc1Cl	14	87*	5	0	-4	7
COC(=O)[C@H](CCSC)NC(=O)N1CCC(C)CC1	-11	-1	10	-23	6	0
COCCn1ccc2c(OCC(=O)Nc3cc(OC)ccc3OC)cccc2c1=O	20	-8	9	-10	3	52*
COc1ccc(-n2ncc3c(NCC(C)C)ncnc32)cc1	-25	50*	-115	31	-4	-145
O=C(NCN1CCc2ccccc2C1)c1ccccc1	7	0	6	-7	9	0
CC1(C)Cc2ccccc2C(Nn2cnnc2)=N1	-2	-5	6	-21	5	-12
CCOC(=O)c1ccc(N=Nc2c(C)c(C#N)c(O)[nH]c2=O)cc1	65*	-1	-139	-59	-20	-92
Cc1ccc(NC(=O)COc2ncnc3ccccc23)cc1S(=O)(=O)N1CCOCC1	-2	13	19	13	1	10
COCC(=O)N1CCC(Oc2ccc(C(=O)NCCc3ncccc3C)cc2)CC1	0	3	-6	24	31	22
Cc1ccc(S(=O)(=O)N2CCN(Cc3nc4ccccc4[nH]3)CC2)cc1C	6	-4	8	53*	10	-2
CCCCN(CCCC)C(=O)c1sc2nc(N3CCOCC3)c3c(c2c1N)CCCC3	27	-14	8	-10	-13	16
CC(C)OCCCn1c(SCC(=O)N2CCCC2=O)nc2ccccc2c1=O	-12	1	2	-25	7	27
Cc1cccc2cc(/C=N/NC(=O)c3ccccc3O)c(Cl)nc12	49	15	-108	57*	-35	-44
O=C(Nc1nc2c(Br)cc(Br)cc2c(=O)s1)C1CCC1	-5	10	10	-8	-13	27
CCOP(=O)(OCC)C(NC(=O)C(F)(F)F)c1ccccc1 (configuration not stated)	-10	8	15	63*	5	4
O=C(c1ccc(S(=O)(=O)c2ccccc2Cl)c([N+](=O)[O-])c1)N1CCN(Cc2ccccc2)CC1	34	74*	13	34	-6	27
COc1ccc2c(c1)c(CC(=O)OCC(N)=O)c(C)n2C(=O)c1ccc(Cl)cc1	12	25	15	54*	-10	14
CC(C)C[C@H]1CNC(=S)N1C[C@H]1CCCN1C[C@H](Cc1ccc(O)cc1)N1C[C@H](Cc2ccc(O)cc2)N(CCc2ccccc2)C1=S	46	18	-22	12	-19	94*
Cc1ccc(C)c(NC(=O)Nn2cnnc2)c1	-8	8	5	1	12	15
O=S(=O)(Nc1cccc(-n2cnnn2)c1)c1ccc(F)cc1	23	0	3	6	-5	-2
CC(C)C(=O)Nc1ccc(C(=O)CSc2nnc(C3CC3)n2C2CC2)cc1	8	-10	-8	-12	7	4
